Compound activity (PubChem BioAssay)
Most compounds without a hit are left out; they make up all but 28% or so of the library.
CYP2C19 act = cytochrome P450 2C19 (human) activation. activation factor at 5 µM. 96,000 tested, under 10 active. P33261. recombinant CYP2C19, luciferin-H EGE luminescence; active compounds read high; 0 = fully inhibited enzyme, 1 = untreated enzyme;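 active means activation factor of at least 2 at 5 µM in the primary screen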;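 further: 0 = wells with 2.5 mM tranylcypromine and 1 = vehicle-only wells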
CYP2C9 act = CYP2C9 (human) activation. hit rate 1.4% among 96,000. activation factor at 5 µM. recombinant CYP2C9, luciferin-H conversion, luminescence; active compounds read high; factor 1 = untreated enzyme, 0 = blocked. AID 1024;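 active means activation factor of 2 or more for CYP2C9 at a 5 µM dose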;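 further: 0 = sulfaphenazole-blocked wells and 1 = vehicle-only wells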
hDAT+cocaine = changed human dopamine transporter uptake under cocaine IC80; Q01959; LLC-PK1 hDAT cells, [14C]-dopamine uptake with cocaine IC80; actives deviate in either direction; B-score at 10 µM; hit rate 1.3% among 110,000; AID 449768;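 active means Z score or B-score, a plate-position-corrected score, falls beyond the plate's 99.7% confidence bounds, in either direction; inactive means both scores lie inside the 99.7% bounds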;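 further: scored against the spread of the other compound wells on the same plate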
CYP2C9 inh = inhibitors of human CYP2C9. P11712. CYP2C9 Supersomes, luciferin-H conversion, luminescence. inhibition, % at 5 µM. hit rate 20% among 96,000;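 active means blocking of liver enzyme CYP2C9 beyond about 50% at 5 µM, limit read from the data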
D1 allo mod = D1 dopamine receptor (human) allosteric modulation | P21728 | HEK293 D1, CRE-luciferase, dopamine EC30 potentiation; actives deviate in either direction | B-score at 10 µM | hit rate 5.9% among 58,000 | AID 641;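 active means luminescence count or its row- and column-corrected plate score outside the 99.7% band of the plate's sample wells, on either side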
Target sequence (P21728 whole entry, looked up): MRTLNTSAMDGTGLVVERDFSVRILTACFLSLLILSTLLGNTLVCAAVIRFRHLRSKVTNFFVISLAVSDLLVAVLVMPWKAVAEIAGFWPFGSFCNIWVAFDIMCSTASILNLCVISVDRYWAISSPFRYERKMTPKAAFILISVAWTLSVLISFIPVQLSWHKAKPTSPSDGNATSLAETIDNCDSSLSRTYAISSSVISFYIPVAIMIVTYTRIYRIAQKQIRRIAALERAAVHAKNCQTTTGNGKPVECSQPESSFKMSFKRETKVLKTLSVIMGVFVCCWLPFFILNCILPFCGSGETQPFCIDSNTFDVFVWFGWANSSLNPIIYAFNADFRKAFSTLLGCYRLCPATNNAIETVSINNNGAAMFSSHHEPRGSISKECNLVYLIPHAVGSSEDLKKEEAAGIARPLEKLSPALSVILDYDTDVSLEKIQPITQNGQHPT
CYP2C19 inhib = inhibitors of human CYP2C19; P33261; CYP2C19 Supersomes, luciferin-H EGE luminescence, 30 min; inhibition, % at 5 µM; hit rate 21% among 96,000; AID 778;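 active means CYP2C19 inhibition above a set limit at 5 µM in the primary screen, cut at about 50% in these data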;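 further: plate controls were negative control wells for no effect and 2.5 mM tranylcypromine positive control for full effect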
* marks the source's active call; other numbers are inactive results; · = no result given.

SMILES	CYP2C19 act	CYP2C9 act	hDAT+cocaine	CYP2C9 inh	D1 allo mod	CYP2C19 inhib
NC(=O)CSc1nc(O)cc(=O)n1-c1ccccc1	1.1	1.1	1.4	-6	0.49	-6
O=C(CN1C(=O)COc2ccccc21)N(CCCN1CCOCC1)CC1CC=CCC1 (configuration not stated)	1.1	1.1	0.92	-10	0.23	-7
Cc1cc(C(=O)CN2C(=O)c3ccccc3C2=O)c(C)n1C1CC1	1	1.3	-0.13	-31	0.69	0
O=C(CC12CC3CC(CC(C3)C1)C2)NCc1ccncc1	0	0.1	0.057	88*	·	99*
Cc1cc(C)nc(SCc2nnc(SCC(=O)Nc3ccccc3C)n2Cc2ccco2)n1	0.4	0.3	-0.46	70*	-0.43	62*
O=C(c1ccc2c(c1)OCO2)N1CCCC(c2ccccc2)C1 (configuration not stated)	0.1	0.9	-0.24	8	1.8	87*
Cc1cc(C2C(C#N)=C(N)OC3=C2C(=O)CCC3)c(C)s1 (configuration not stated)	0.5	0.8	-0.41	22	·	51*
CS(=O)(=O)N1CCCC(C(=O)NCc2ccc(F)cc2Cl)C1 (configuration not stated)	0.9	1.1	-0.42	-13	·	8
O=C(O)COCc1nc2ccccc2[nH]1	1	1	-0.93	1	-0.49	3
COc1ccc(S(=O)(=O)N(C)CC(=O)Nc2ccccc2SC)cc1Cl	0.7	2.9*	0.038	-188	2.5	31
COc1ccc(OC)c(NC(=O)C23CCC(C)(C(=O)O2)C3(C)C)c1 (configuration not stated)	0.4	2*	0.17	-103	0.22	61*
CCCNc1nc2c(c(=O)n(C)c(=O)n2C)n1Cc1cccc(C)c1	0.4	0.6	0.014	38	0.28	58*
COc1ccc(C(OC(=O)c2c(C)noc2C)C(=O)NC2CCCC2)cc1 (configuration not stated)	0.5	0.2	0.032	80*	0.093	50*
Cc1ccc(C)c(N2CCN(C(=O)c3ccc(CSc4nc5ccncc5[nH]4)cc3)CC2)c1	·	·	2	·	·	·
CC1CCCC(C)N1C(=O)Nc1cccc(Cl)c1 (configuration not stated)	0.6	1	0.021	2	0.71	40
COc1ccc(-c2ccc3oc(-c4ccsc4)cc3c2)cc1	·	·	0.93	·	·	·
Cc1c(NC(=O)c2n[nH]c(=O)c3ccccc23)c(=O)n(-c2ccccc2)n1C	1.2	1.3	-0.43	-27	·	-20
Cc1nnc(C)n1/N=C/c1ccc(-c2ccccc2)cc1	1	1.1	-0.87	-8	·	-3
COC(=O)CSc1ncnc2c1cnn2Cc1ccccc1	0.3	0.7	-1.2	32	-0.34	68*
O=c1cc(-c2ccccc2Cl)oc2c(NS(=O)(=O)c3cc(Cl)cc(Cl)c3O)ccc(O)c12	·	·	-6.3*	·	·	·
COCc1c(C(N)=O)nnn1-c1nonc1N	1	1	0.16	0	·	4
CCN(CC)S(=O)(=O)c1ccc(F)cc1	·	·	-0.28	·	0.64	·
O=C(COC(=O)CC1CC2CCC1C2)NC(=O)NCc1ccco1 (configuration not stated)	0.4	0.3	-1	70*	·	63*
CCNC(=S)NNC(=O)c1cc(-c2ccccc2C)nc2ccccc12	1	0.4	-0.028	60*	·	0
CC(=O)Nc1cccc(NC(=O)C2CCCN2C(=O)Nc2ccc(Cl)cc2)c1 (configuration not stated)	0.8	0.6	0.014	42	0.073	18
SMILES	CYP2C19 act	CYP2C9 act	hDAT+cocaine	CYP2C9 inh	D1 allo mod	CYP2C19 inhib
CC(C)C(=O)c1cn(CC(=O)N2CCCc3ccccc32)c2ccccc12	0.6	0.3	-0.12	74*	·	42
Cc1ccc(N(CC(=O)NCCc2ccccc2)S(=O)(=O)c2c(C)noc2C)cc1	0.2	0.7	-0.26	34	·	84*
COC(=O)[C@H](C)NC(=O)Nc1ccc(Oc2ccccc2)cc1	0.6	0.8	1.6	21	-0.42	37
Cc1cccc(C)c1OCC(=O)Nn1c(COc2ccccc2)nc2ccccc2c1=O	0.9	0.2	-0.21	76*	·	13
CC(OC(=O)c1ccccc1NCc1ccco1)C(=O)Nc1ncc(Cl)cc1Cl (configuration not stated)	0.3	0.2	0.14	81*	-0.00065	66*
COc1ccc(C2C3=C(CCCC3=O)Nc3c(-c4ccccc4)c(C)nn32)cc1 (configuration not stated)	0.3	0.6	-0.13	35	·	71*
c1csc(CCNc2ncnc3sc4c(c23)CCC4)c1	0.1	0.5	-1	46	·	94*
Brc1cnc(N2CCOCC2)nc1N1CCCCC1	0.4	0.7	-0.14	32	0.99	58*
CCOc1cc(CN2CCSCC2)ccc1O	1	1.2	0.22	-17	-0.72	0
CCCN1CCC(=O)N([C@H](CSc2ccc(OC)cc2)CC(C)C)CC1	·	·	-0.11	·	·	·
CCOc1ccccc1OCCCOc1ccc(C)cc1Cl	0.9	1.2	0.39	-19	·	8
COc1[nH]c2ccc(F)cc2c1C(=O)OCC1CCN(CCNS(C)(=O)=O)CC1	·	·	-0.057	·	·	·
Cc1cc2nc(C)n(CCCNC(=O)Nc3cccc4ccccc34)c2cc1C	0.5	0.4	0.43	57*	·	46
COc1ccc(C)cc1-n1nnnc1SC/C(O)=C(\C#N)c1nc2ccccc2[nH]1	0.9	0.6	0.03	38	·	14
CCOC(=O)C1CCN(C(=O)Cc2ccc(C)cc2)CC1	0.8	0.5	-0.28	52*	·	21
COC(=O)CN(c1ccc(OC)cc1)S(=O)(=O)c1c(C)noc1C	0.5	0.9	0.75	10	0.1	46
Cc1cccc(NC(=S)N2N=CCC2c2ccccc2)c1 (configuration not stated)	0.7	1	0.58	2	·	30
COc1ccccc1-n1cnnc1SCC(=O)Nc1ncc(Cl)cc1Cl	0.7	1.1	2.1	-7	-1.1	27
CCOc1cc(/C=C2\N=C(SCC)SC2=O)cc([N+](=O)[O-])c1OC(C)=O	1.1	0.3	0.35	72*	·	-8
CC(/C=N/N1CCN(c2ccccc2)CC1)=C\c1ccco1	0.4	0.8	-0.13	23	·	56*
Cc1oc2c(CN3CCOCC3)c(O)ccc2c(=O)c1-c1ccc(Br)cc1	0.7	0.5	-0.13	54*	-0.59	26
